AC50 and outcome data for five compounds are collected here from PubChem BioAssay (EPA / NIEHS).

Some compounds were tested as several samples or in several runs, with calls that do not always agree. The source made the active and inactive calls. The calls were made as follows: active = hit-call score of the fitted dose curve at least 0.9, where 1 is the maximum; inactive = score below 0.9.

A short description of assay [1]: ATG_CRE_CIS: Attagene CIS-FACTORIAL HepG2 Assay for human cAMP Responsive Element (CRE) binding protein 3 (AID 2282926). Particulars: HepG2 CRE cis-reporter, Attagene multiplexed mRNA; actives raise or lower the signal. The procedure, abridged: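 Transfected HepG2 were treated for 24 hours, then RNA was extracted and reporter cDNA amplified with sequence-specific primers. Labelled fragments were separated by capillary electrophoresis, and the CRE signal was fitted bidirectionally with DMSO as baseline.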

Assay [2] has as its target CCAAT/enhancer-binding protein beta (Homo sapiens) (UniProt P17676). The assay is described as follows: ATG_C_EBP_CIS: Attagene CIS-FACTORIAL HepG2 Assay for human CCAAT/Enhancer Binding Protein (C/EBP) beta (AID 2282927). The conditions noted are these: HepG2 Attagene cis-factorial transcription factor reporter; actives raise or lower the signal. The procedure, abridged:
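Changes in reporter mRNA, rather than exogenous chimeric receptor activity, reflect native C/EBP signalling in transfected HepG2 cells dosed for 24 h; transcripts are detected by RT-PCR and capillary electrophoresis.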

A short description of assay [3]: ATG_CMV_CIS: Attagene CIS-FACTORIAL HepG2 Assay for human CMV (Internal Marker) (AID 2282928).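 Also: endpoint acts as a background internal control marker rather than a target.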 The conditions noted are these: HepG2 CMV promoter reporter, transcription factor profiling; actives raise or lower the signal. The procedure, abridged:
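HepG2 cells transiently transfected with multiple cis-regulated reporter units; 24 h compound exposure. Reporter mRNA quantified by RT-PCR, 6-FAM primer-extension labeling, HpaI digestion and capillary electrophoresis; bidirectional fitting against DMSO baseline.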

A short description of assay [4]: ATG_DR4_LXR_CIS: Attagene CIS-FACTORIAL HepG2 Assay for human Liver X Receptor (LXR), DR4 submotif (AID 2282929). Particulars: HepG2 Attagene DR4 cis-reporter, mRNA transcription; actives raise or lower the signal. The procedure, abridged: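 After transient transfection with multiplexed cis-promoter reporter units, HepG2 cells received test chemicals for 24 h. Reporter mRNA induction, detected by fluorescence after RT-PCR and capillary electrophoresis, was scored relative to DMSO.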

Assay [5] concerns the target Aryl hydrocarbon receptor (Homo sapiens) (UniProt P35869). The assay is described as follows: ATG_Ahr_CIS: Attagene CIS-FACTORIAL HepG2 Assay for human Aryl Hydrocarbon Receptor (Ahr) (AID 2282930). Particulars: HepG2 AhR cis-factorial reporter transcription; actives raise or lower the signal. The procedure, abridged: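 HepG2, transient MRTU (cis) transfection, 24 h exposure. RNA → cDNA → PCR → 6-FAM primer extension → HpaI 2 h 37 C → CE. Fit: bidirectional, DMSO baseline.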

A short description of assay [6]: ATG_AP_1_CIS: Attagene CIS-FACTORIAL HepG2 Assay for human Activator Protein 1 (AP-1) (AID 2282931). Particulars: HepG2 Attagene cis-factorial AP-1 reporter mRNA; actives raise or lower the signal. The procedure, abridged: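 After 24 h incubation with test chemical, RNA from transfected HepG2 cells was reverse-transcribed, amplified, fluorescently labelled and digested before capillary electrophoresis. Reporters were driven by cis-regulatory promoters; activity fitted bidirectionally versus DMSO.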

Assay [7] is described as follows: ATG_AP_2_CIS: Attagene CIS-FACTORIAL HepG2 Assay for human Activator Protein 2 (AP-2) (AID 2282932). Particulars: HepG2 AP-2 cis-reporter, Attagene transcription factor profiling; actives raise or lower the signal. The procedure, abridged: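 HepG2, transient MRTU transfection, cis-regulated reporters; 24 h compound exposure; RNA isolated, RT-PCR, 6-FAM labelling, HpaI digest, CE fluorescence. DMSO = negative control/baseline, bidirectional fit.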

Assay [8] is described as follows: ATG_BRE_CIS: Attagene CIS-FACTORIAL HepG2 Assay for human Bone Morphogenetic Protein (BMP) Response Element (BRE) (AID 2282933). The conditions noted are these: HepG2 BMP response element reporter, Attagene transcription factor profiling; actives raise or lower the signal. The procedure, abridged:
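A HepG2 multiplex reporter system measured inducible reporter mRNA 24 h post-dosing. Detection: RT-PCR, 6-FAM primer extension, HpaI digestion, capillary electrophoresis. Activity fitted bidirectionally relative to DMSO.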

In assay [9] the target is Retinoic acid receptor alpha (Homo sapiens) (UniProt P10276). In words: ATG_DR5_RAR_CIS: Attagene CIS-FACTORIAL HepG2 Assay for human Retinoic Acid Receptor Alpha (RARE), DR5 submotif (AID 2282934).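 As to AC50: reporter responds to endogenous RAR alpha beta and gamma in HepG2 not RARA alone.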 The conditions noted are these: HepG2 Attagene cis-factorial RARE DR5 reporter, mRNA; actives raise or lower the signal. The procedure, abridged:
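HepG2, transient cis-reporter transfection, 24 h exposure. mRNA readout: RT-PCR, FAM label, HpaI cut, capillary electrophoresis. DMSO baseline, gain/loss fitting.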

Assay [10] has as its target Transcription factor E2F1 (Homo sapiens) (UniProt Q01094). In words: ATG_E2F_CIS: Attagene CIS-FACTORIAL HepG2 Assay for human E2F Transcription Factor 1 (AID 2282935). Particulars: HepG2 Attagene cis-reporter, E2F reporter RNA transcripts; actives raise or lower the signal. The procedure, abridged: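 Cis-element reporter mRNA induction in transiently transfected HepG2, 24 h exposure. Activity fitted in both directions relative to DMSO negative control.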

Assay [11] can be described thus: ATG_M_61_CIS: Attagene CIS-FACTORIAL HepG2 Assay for M61 Transcription Factor (Internal Marker) (AID 2282937). Particulars: HepG2 Attagene CIS-FACTORIAL M61 internal marker reporter; actives raise or lower the signal. The procedure, abridged: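 Using transiently transfected HepG2 liver cells, reporter transcript levels were assessed 24 h post-dosing by RT-PCR and capillary electrophoresis. Changes in either direction were fitted relative to DMSO controls.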

A short description of assay [12]: ATG_EGR_CIS: Attagene CIS-FACTORIAL HepG2 Assay for human Early Growth Response 1 (EGR1) (AID 2282938). The conditions noted are these: HepG2 Attagene CIS-FACTORIAL EGR reporter mRNA; actives raise or lower the signal. The procedure, abridged: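 Fluorescent capillary-electrophoresis signal of reporter cDNA fragments serves as read-out. HepG2 cells bear transiently transfected cis-promoter reporter units and are exposed 24 h; gain- or loss-of-signal is fitted against DMSO.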

Assay [13] in a line: ATG_M_19_CIS: Attagene CIS-FACTORIAL HepG2 Assay for M19 Transcription Factor (Internal Marker) (AID 2282939). The conditions noted are these: HepG2 Attagene CIS-FACTORIAL M19 internal marker reporter; actives raise or lower the signal. The procedure, abridged: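 Chemical-treated HepG2 (24 h) with MRTU constructs; reporter transcripts detected by fluorescent RT-PCR fragment analysis on capillary electrophoresis. Internal background marker, DMSO as baseline.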

Assay [14] is described as follows: ATG_Ets_CIS: Attagene CIS-FACTORIAL HepG2 Assay for human Erythroblast Transformation Specific (ETS) (AID 2282941). Particulars: HepG2 ETS cis-reporter transcription, actives raise or lower the signal. The procedure, abridged: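 HepG2 cells transiently transfected with cis-promoter reporter transcription units were dosed for 24 h; reporter mRNA was measured by RT-PCR, 6-FAM primer extension, HpaI digestion and capillary electrophoresis, with bidirectional fitting against DMSO baseline.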

Assay [15] deals with Hepatocyte nuclear factor 3-beta (Homo sapiens) (UniProt Q9Y261). The assay is described as follows: ATG_FoxA2_CIS: Attagene CIS-FACTORIAL HepG2 Assay for human Forkhead box A2 (FOXA2) (AID 2282942). Particulars: HepG2 cis-reporter transcription factor activity, 24 h; actives raise or lower the signal. The procedure, abridged: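 Fluorescence signal of reporter cDNA fragments, separated by capillary electrophoresis, reflects endogenous transcription factor activity in transfected HepG2 after 24 h. Both increases and decreases fitted against DMSO.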
Hepatocyte nuclear factor 3-beta (Homo sapiens), sequence (Q9Y261 whole entry, looked up, the tested form may be a part): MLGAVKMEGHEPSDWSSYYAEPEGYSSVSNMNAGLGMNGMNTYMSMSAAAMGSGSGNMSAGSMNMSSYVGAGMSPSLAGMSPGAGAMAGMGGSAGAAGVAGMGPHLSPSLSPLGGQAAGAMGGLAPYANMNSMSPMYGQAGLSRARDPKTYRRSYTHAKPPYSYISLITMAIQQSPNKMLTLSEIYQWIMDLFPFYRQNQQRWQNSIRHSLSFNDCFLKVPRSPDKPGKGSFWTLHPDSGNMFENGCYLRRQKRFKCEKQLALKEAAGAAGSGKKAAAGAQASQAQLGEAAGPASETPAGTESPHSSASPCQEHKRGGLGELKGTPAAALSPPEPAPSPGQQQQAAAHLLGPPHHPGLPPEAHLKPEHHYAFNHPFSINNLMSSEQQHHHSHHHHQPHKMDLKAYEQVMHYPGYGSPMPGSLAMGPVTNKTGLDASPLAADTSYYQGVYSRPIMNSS

Assay [16] can be described thus: ATG_GATA_CIS: Attagene CIS-FACTORIAL HepG2 Assay for human GATA Binding Protein (AID 2282944). Particulars: HepG2 GATA cis-element reporter, Attagene multiplex mRNA; actives raise or lower the signal. The procedure, abridged: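 Transfected cis-reporter HepG2 cells were treated with chemicals for 24 hours. Total RNA was then converted to cDNA, amplified with reporter-specific primers and analysed by fluorescent capillary electrophoresis, using DMSO-treated wells as baseline.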

Assay [17] can be described thus: ATG_GLI_CIS: Attagene CIS-FACTORIAL HepG2 Assay for human Zinc Finger Protein GLI1 (AID 2282945). The conditions noted are these: HepG2, Attagene cis-factorial reporter mRNA, GLI element; actives raise or lower the signal. The procedure, abridged: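 Bidirectional curve fits relative to DMSO, using reporter mRNA levels from RT-PCR plus capillary electrophoresis. Cells were HepG2 transiently carrying cis-regulated reporter constructs, harvested 24 h after dosing.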

Assay [18] can be described thus: ATG_E_Box_CIS: Attagene CIS-FACTORIAL HepG2 Assay for human Enhancer Box (E-box) (AID 2282936). Particulars: HepG2 E-box cis-reporter transcription, actives raise or lower the signal. The procedure, abridged: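 Cells: HepG2 (human liver), transient MRTU transfection. Exposure 24 h. RNA → oligo(dT) RT → PCR → 6-FAM label → HpaI → CE. Activity fitted both directions relative to DMSO.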

Assay [19] in a line: ATG_ERE_CIS: Attagene CIS-FACTORIAL HepG2 Assay for Estrogen Response Element (ERE) (AID 2282940). The conditions noted are these: HepG2 ERE cis-reporter, Attagene RNA transcript; actives raise or lower the signal. The procedure, abridged:
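Human liver cells (HepG2) bearing transiently transfected, promoter-regulated reporter units were exposed 24 h. Reporter mRNA induction was detected by capillary electrophoresis of labelled RT-PCR products and fitted bidirectionally to DMSO.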

Aryl hydrocarbon receptor (Homo sapiens), sequence (P35869 whole entry, looked up): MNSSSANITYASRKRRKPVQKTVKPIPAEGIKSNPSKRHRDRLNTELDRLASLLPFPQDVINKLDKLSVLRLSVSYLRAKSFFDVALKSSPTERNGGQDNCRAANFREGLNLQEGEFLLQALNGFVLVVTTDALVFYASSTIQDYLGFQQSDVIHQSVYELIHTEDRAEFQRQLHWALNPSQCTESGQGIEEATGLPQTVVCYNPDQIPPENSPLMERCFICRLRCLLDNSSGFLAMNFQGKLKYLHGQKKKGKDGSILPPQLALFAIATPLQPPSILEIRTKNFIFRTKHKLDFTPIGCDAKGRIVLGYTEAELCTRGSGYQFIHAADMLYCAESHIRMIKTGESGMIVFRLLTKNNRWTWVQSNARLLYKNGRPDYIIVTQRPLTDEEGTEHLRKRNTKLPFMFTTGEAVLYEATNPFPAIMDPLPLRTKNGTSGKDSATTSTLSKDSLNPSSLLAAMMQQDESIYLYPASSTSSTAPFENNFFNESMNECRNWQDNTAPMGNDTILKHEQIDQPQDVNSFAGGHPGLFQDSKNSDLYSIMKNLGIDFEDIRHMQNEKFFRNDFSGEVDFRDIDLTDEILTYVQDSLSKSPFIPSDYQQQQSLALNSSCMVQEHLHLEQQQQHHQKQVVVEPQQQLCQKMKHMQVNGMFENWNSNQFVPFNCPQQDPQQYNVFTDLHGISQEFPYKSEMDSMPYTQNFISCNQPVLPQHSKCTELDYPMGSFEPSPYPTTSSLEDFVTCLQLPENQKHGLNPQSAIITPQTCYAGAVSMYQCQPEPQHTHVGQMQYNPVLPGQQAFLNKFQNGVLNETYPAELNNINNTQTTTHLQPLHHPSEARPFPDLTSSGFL
CCAAT/enhancer-binding protein beta (Homo sapiens), sequence (P17676 whole entry, looked up): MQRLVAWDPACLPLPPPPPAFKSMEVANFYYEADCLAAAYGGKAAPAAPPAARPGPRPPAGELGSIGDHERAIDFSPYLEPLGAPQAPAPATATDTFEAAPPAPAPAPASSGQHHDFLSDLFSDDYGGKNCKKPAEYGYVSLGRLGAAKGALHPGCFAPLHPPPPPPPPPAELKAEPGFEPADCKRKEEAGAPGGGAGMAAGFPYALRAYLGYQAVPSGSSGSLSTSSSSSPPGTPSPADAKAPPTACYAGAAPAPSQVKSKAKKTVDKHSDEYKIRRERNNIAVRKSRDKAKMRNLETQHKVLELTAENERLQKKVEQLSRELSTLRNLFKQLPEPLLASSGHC
Transcription factor E2F1 (Homo sapiens), sequence (Q01094 whole entry, looked up): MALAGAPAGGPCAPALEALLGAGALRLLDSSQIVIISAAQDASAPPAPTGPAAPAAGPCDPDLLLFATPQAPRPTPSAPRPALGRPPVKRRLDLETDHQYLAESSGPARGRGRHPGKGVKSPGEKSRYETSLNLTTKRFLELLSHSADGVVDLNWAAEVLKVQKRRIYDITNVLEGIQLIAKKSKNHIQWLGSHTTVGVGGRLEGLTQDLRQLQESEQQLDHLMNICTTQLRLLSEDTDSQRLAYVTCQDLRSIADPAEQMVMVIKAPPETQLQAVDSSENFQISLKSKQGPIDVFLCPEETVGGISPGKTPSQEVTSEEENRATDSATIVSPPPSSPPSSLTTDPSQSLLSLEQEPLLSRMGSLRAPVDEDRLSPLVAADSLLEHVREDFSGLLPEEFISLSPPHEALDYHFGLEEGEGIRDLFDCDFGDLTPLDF
Retinoic acid receptor alpha (Homo sapiens), sequence (P10276 whole entry, looked up): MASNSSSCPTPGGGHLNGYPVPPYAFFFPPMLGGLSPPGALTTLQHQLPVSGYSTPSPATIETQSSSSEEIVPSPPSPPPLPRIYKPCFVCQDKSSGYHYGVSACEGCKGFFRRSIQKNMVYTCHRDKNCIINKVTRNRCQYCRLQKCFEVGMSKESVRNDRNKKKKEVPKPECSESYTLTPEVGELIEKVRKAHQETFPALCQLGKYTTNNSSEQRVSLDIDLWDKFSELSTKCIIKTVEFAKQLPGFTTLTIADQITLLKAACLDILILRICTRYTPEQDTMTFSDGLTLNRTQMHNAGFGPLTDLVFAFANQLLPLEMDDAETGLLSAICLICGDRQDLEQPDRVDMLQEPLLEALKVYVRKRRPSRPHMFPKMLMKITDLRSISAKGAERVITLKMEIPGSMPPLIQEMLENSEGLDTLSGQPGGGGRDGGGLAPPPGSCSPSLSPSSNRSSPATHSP

In the case of `CCCCOC(=O)c1ccc(O)cc1`, the half-maximal activity concentration (AC50) in assay [1] was 72.6 µM (active); in assay [2], 100 µM (active); in [4], 169 µM (active); in assay [7], 136 µM (active); in [8], 166 µM (active) [middle of 4 runs]; in [12], 97.1 µM (active). Also, the half-maximal activity concentration (AC50) in assay [14] was 157 µM (active); in assay [16], 164 µM (active); in assay [17], 125 µM (active). The call in assay [1], in [2], in assay [3], in [4], in assay [5] and in [6] was inactive. The compound was classed as inactive in assay [7], in assay [9], in assay [10], in assay [11], in assay [12] and in assay [13]. For the same compound, the compound was classed as inactive in assay [14], in assay [15], in assay [16] and in assay [17].

Take `CCCCCCCCN(C)CCCCCCCC`: the call in assay [1], in assay [2], in assay [3], in assay [4], in [5] and in [6] was inactive. Besides, the call in assay [7], in [8], in assay [9], in assay [10], in [18] and in assay [11] was inactive. For the same compound, the call in [12], in [13], in [14], in [15], in assay [16] and in assay [17] was inactive. Also, the half-maximal activity concentration (AC50) in [19] is 30.2 µM (active).

Take `CCN(CC)C(=O)c1cc(S(=O)(=O)Cc2ccccc2)c(N2CCC(c3ccccc3)CC2)cc1N(CC)CCN(C)C`: the compound was called inactive in assay [1], in assay [2], in assay [3], in assay [4], in assay [5] and in assay [6]. Further, the call in assay [7], in [8], in assay [9], in assay [10], in assay [18] and in assay [11] was inactive. For the same compound, the outcome in assay [12], in [13], in [19], in [14], in [15] and in [16] was inactive. Besides, the compound was classed as inactive in [17].

For the compound `CCN(Cc1cccnc1)C(=O)c1cccc(Cl)c1[C@]1(C)C(=O)N(Cc2ccc(OC)cc2OC)c2ccc(Cl)cc21`, the half-maximal activity concentration (AC50) was 10.8 µM (active) in [1]; 8.21 µM (active) in [3]; 7.45 µM (active) in assay [4]; 1.75 µM (active) in assay [5]; 10.3 µM (active) in assay [6]; 0.293 µM (active) in assay [9]. The AC50 in assay [10] was 7.42 µM (active); in assay [12], 3.83 µM (active). Also, the result in assay [2], in [7], in [8], in [18], in [11] and in [13] was inactive. The call in assay [19], in assay [14], in [15], in assay [16] and in assay [17] was inactive.

As to `O=C1O[C@H]([C@@H](O)CO)C(O)=C1O`, the result in assay [1], in [2], in assay [3], in assay [4], in assay [5] and in assay [6] was inactive. Also, the result in assay [7], in assay [8], in assay [10], in assay [18], in assay [11] and in assay [12] was inactive. The compound was called inactive in assay [13], in assay [14], in assay [15], in assay [16] and in assay [17]. Further, the AC50 in assay [5] is 62 µM (active).
